The Inhibition is the relative decrease from the control value, in per cent.

Potency and affinity values are given separately.

This assay concerns Candida albicans. The settings on record: Concentration 32 ug.mL-1; ASSAY_TEST Inhibition of Fungal Growth; detection method Absorption (OD530).
`CC(C)Cn1c(=O)c2sccc2n2c(=O)n(Cc3ccccc3Cl)nc12`: the Inhibition was determined as 1.39%.
To `Cc1ccc(-n2ccn3c(=O)n(Cc4c(F)cccc4Cl)nc3c2=O)cc1C` belongs 1.02%.
To `CCOc1ccccc1CNC(=O)CCc1nnc2ccc(-c3ccccc3)nn12` belongs 0.83%; to `CCOc1ccccc1NC(=O)Cn1nc2c3c4c(sc3ncn2c1=O)CCCC4`, 2.9%; to `Cc1cccc(-c2nc(CSc3nc4ccccc4n4c(C)nnc34)c(C)o2)c1`, 3.22%.
To `O=c1c2nnc(SCc3cccc(F)c3)n2ccn1-c1ccc(Br)cc1` belongs 4.16%; to `CSc1cccc(NC(=O)Cn2nc3c(Sc4cccc(F)c4)nccn3c2=O)c1`, 3.02%.
In the case of `CCc1ccc(N(Cc2cccc(F)c2)S(=O)(=O)c2cccn3c(C)nnc23)cc1`, the Inhibition is listed as 0.68%.
To `CCOc1ccc(N(Cc2ccc(F)cc2)S(=O)(=O)c2ccc3nncn3c2)cc1` belongs 3.15%.
To `CCc1ccccc1NC(=O)Cn1nc2c(SC3CCCCC3)nccn2c1=O` belongs -0.63%; to `Cc1cccc(NC(=O)Cn2nc3nc(N4CCCCCC4)ccn3c2=O)c1C`, 1.23%; to `CSc1ccc(CNC(=O)Cn2nc3c(N4CC(C)CC(C)C4)nccn3c2=O)cc1` (stereo not given), 0.13%.
Take `COc1ccc(NC(=O)Cn2nc3c4cc(-c5cc(C)ccc5C)nn4ccn3c2=O)c(OC)c1`: the Inhibition was 3.64%.
To `O=c1n(Cc2nc(-c3ccc(Cl)cc3)no2)nc2ccc(-c3ccccc3)nn12` belongs 2.36%; to `Cc1ccc(Cn2c(=O)c3ccccc3n3c(=O)n(CC#N)nc23)cc1`, -0.23%; to `Cc1ccc(S(=O)(=O)Nc2ccc3nnc(-c4ccccc4)n3n2)cc1C`, 0.52%.
To `N#Cc1ccc(NC(=O)Cn2nc3c(SCc4ccc(Cl)cc4)nccn3c2=O)cc1` belongs 4.94%; to `Cc1cccc(NC(=O)Cn2nc3ccc(-c4ccc(Cl)cc4)nn3c2=O)c1`, 3.82%; to `CCOc1ccc(NC(=O)CSc2nnc3c(=O)n(-c4ccc(OCC)cc4)ccn23)cc1`, 2.39%.
To `Cc1nnc2ccc(S(=O)(=O)N(Cc3ccc(F)cc3)c3ccc(Cl)cc3)cn12` belongs 1.14%; to `CCc1nnc2ccc(S(=O)(=O)N(Cc3ccc(F)cc3)c3ccccc3)cn12`, -0.14%.
`Cc1ccc(NC(=O)Cn2nc3c(N4CCCC4)nccn3c2=O)cc1Cl`: the Inhibition was determined as 0.98%.
Regarding `Cc1ccc(CNC(=O)Cn2nc3c(Oc4ccccc4C)nccn3c2=O)cc1`, the Inhibition turned out to be 1.06%.
To `COc1ccccc1-n1ccn2c(SCC(=O)Nc3ccc(C)c(F)c3)nnc2c1=O` belongs 2.55%; to `O=C(Cn1nc2c(SC3CCCCC3)nccn2c1=O)Nc1ccccc1Br`, 3.41%; to `COC(=O)c1ccc(Cn2nc3ccc(S(=O)(=O)N4CCCCCC4)cn3c2=O)o1`, -1.08%.
To `CCCCn1c(=O)c2sccc2n2c(=O)n(CC(=O)N(C)c3ccccc3)nc12` belongs -0.48%; to `Cc1ccc(-c2ccc3nn(CC(=O)N4CCN(c5ccc(F)cc5)CC4)c(=O)n3n2)cc1C`, 7.38%.
To `CC1CC(C)CN(c2nccn3c(=O)n(CC(=O)Nc4cccc(C(F)(F)F)c4)nc23)C1` (stereo not given) belongs 1.5%; to `COc1ccc(N(Cc2ccc(OC)c(F)c2)S(=O)(=O)c2ccc3nncn3c2)cc1`, 2.89%; to `COc1ccc(NC(=O)CSc2nnc3c(=O)n(-c4cccc(F)c4)ccn23)cc1OC`, 3.49%.
`O=c1c2sccc2n2c(=O)n(Cc3ccc(Br)cc3)nc2n1CCc1ccccc1`: the Inhibition is given as 27.87%.
To `COc1cc(NC(=O)CSc2nnc3c(=O)n(-c4cccc(OC)c4)ccn23)cc(OC)c1` belongs 3.75%; to `O=C(Cn1nc2ccc(SCc3ccc(Cl)cc3)nn2c1=O)Nc1cccc(F)c1`, 31.36%.
Take `Cc1cccc(C)c1NC(=O)Cn1nc2n(C)c(=O)c3c(c(-c4ccccc4)cn3C)n2c1=O`: the Inhibition was found to be 0.83%.
To `Cc1cc2nn(CC(=O)Nc3cccc(F)c3)c(=O)n2c(Nc2ccc(F)c(C)c2)n1` belongs 6.76%.
`CCCc1nnc2c(=O)n(CC(=O)Nc3cccc(Br)c3)c3ccccc3n12`: the Inhibition is 0.12%.
To `COc1ccccc1NC(=O)Cn1nc2c3cc(-c4ccc(Cl)cc4)nn3ccn2c1=O` belongs 8.08%; to `Cc1cc2nn(CC(=O)Nc3cccc(C)c3C)c(=O)n2c(Nc2ccc(C)c(F)c2)n1`, 5.25%; to `Cc1ccc(NC(=O)Cn2nc3c(Sc4ccccc4)nccn3c2=O)c(Br)c1`, 22.67%.
